# From PubChem
# Hits are enriched below; roughly 7.3% of the tested compounds scored in any of these assays.
# p53 reactivation – restores transcriptional activity of mutant p53 | H1299 p53-A138V BP100-luciferase reporter, luminescence, 24 h | Potency, µM (doses to about 92.2 µM), inactives show at the top dose activity change, positive = activation, most hits filed as activators | 320,000 tested, 0.063% active | AID 504706; note: % of control where 0% means no effect; nearly all actives have a fitted effect of over 45% in size
#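 H1299 (p53-null), stable ts p53-A138V + BP100-Luc; 1000 cells/well, Opti-MEM/10% FBS; cpd 4 pt, 1:5; 24 h, 37 deg C, 5% CO2; detection reagent 10 min RT; luminescence.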
# Rab9 prom act – activates the Rab9 promoter; Huh7 Rab9 promoter-luciferase reporter, luminescence, 24 h; 320,000 tested, 2.8% active; Potency, µM (series often up to 9.22 µM), without a hit: at the highest dose activation, negative = inhibition, most hits filed as activators; note: % of control where 0% means no effect; nearly all actives have a fitted effect of over 60% in size
#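 Rab9 promoter-driven luciferase in stably transfected Huh7 cells; 1500 cells/well rested 2 h, exposed to compound in DMSO for 24 h at 37 °C, 5% CO2. Luminescence read 10 min after adding luciferase reagent at ambient temperature.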
# FLuc modulator – inhibits or activates purified firefly luciferase, miR-21 counter-screen; purified FLuc, Km substrates, luminescence inhibition; P08659; 360,000 tested, 6.9% active; Potency, µM (highest dose often 57.5 µM), inactives show at the highest dose activity change, negative = inhibition, actives largely listed as inhibitors; AID 588342;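 note: plate controls were vehicle for no effect and reference inhibitor for full effect; nearly all actives have a fitted effect of over 55% in size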
# Target sequence (P08659 whole entry, looked up): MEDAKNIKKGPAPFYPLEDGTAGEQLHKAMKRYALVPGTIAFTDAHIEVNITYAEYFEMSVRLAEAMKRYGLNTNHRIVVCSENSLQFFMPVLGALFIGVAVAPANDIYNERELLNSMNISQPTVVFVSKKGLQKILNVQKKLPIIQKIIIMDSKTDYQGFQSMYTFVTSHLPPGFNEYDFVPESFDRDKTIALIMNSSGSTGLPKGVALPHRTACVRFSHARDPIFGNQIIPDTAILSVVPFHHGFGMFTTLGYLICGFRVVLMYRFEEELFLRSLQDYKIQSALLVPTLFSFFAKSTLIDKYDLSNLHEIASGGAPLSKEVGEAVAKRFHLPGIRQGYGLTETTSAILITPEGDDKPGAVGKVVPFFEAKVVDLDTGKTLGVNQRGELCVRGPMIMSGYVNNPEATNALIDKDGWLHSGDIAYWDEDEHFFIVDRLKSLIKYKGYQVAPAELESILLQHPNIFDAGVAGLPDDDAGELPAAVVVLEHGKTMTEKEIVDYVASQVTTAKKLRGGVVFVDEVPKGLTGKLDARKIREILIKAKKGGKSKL
#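 Biochemical qHTS of compounds, final roughly 60 µM downward over six points, against 10 nM purified firefly luciferase using Km concentrations of substrates (10 uM D-luciferin, 10 uM ATP) in Tris acetate pH 7.5 buffer; luminescence output.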
# NPC1 promoter act – activators of NPC1 promoter. AID 485313. Potency, µM (highest dose often 9.22 µM), inactives show top-dose activation, actives largely listed as activators. Huh7 NPC1 promoter luciferase reporter, 24 h. 320,000 tested, 2.4% active; note: % of control where 0% means no effect; nearly all actives have a fitted effect of over 60% in size
#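 Compounds in DMSO were transferred onto Huh7 NPC1-luciferase reporter cells pre-incubated 2 h; after 24 h at 37 °C, Amplite reagent was dispensed and luminescence recorded 10 min later.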
# SMN2 splice enh – enhancers of SMN2 splice variant expression | 210,000 tested, 2.8% active | Potency, µM (top dose mostly 46.1 µM), for the others: at the top dose activity change, positive = activation, most hits filed as activators | AID 1458 | HEK293 SMN2-luciferase splicing reporter, luminescence, 30-36 h; note: % of control where 0% means no effect; nearly all actives have a fitted effect of over 55% in size
#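 HEK293 cells carry an SMN2 minigene-luciferase reporter in which exon 7 inclusion puts luciferase in frame. Cells were seeded at 2000 cells/well, attached for 10-12 hours, then exposed to compounds for 30-36 hours at 37C before ONE-Glo luminescence.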
# ELG1 genotox – genotoxicity induction in ELG1-luciferase HEK293T cells; HEK293T ELG1-luciferase reporter, luminescence, 16 h; Potency, µM (titrated, usually from 46 µM), inactives show top-dose activity change, positive = activation, most hits filed as activators; 330,000 tested, 1.3% active; note: % of control where 0% means no effect; nearly all actives have a fitted effect of over 60% in size
#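 ELG1-luciferase HEK293T cells, 2,000/well; compound pinned in; 16 hr, 37 °C, 5% CO2; ONE-Glo, 30 min RT; luminescence on CCD imager.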
# * = called active by the depositor; ? = inconclusive; · = no result given; [ ] = dose if it differs, or a comment. Calls come from the whole dose curve; as a rule, active = well fitted curve in the direction sought with a large enough effect; inconclusive = small, poorly fitted or top-dose-only effect, or another doubt; inactive = no such curve, though single readings can be large; an effect the other way counts as inactive or inconclusive. Potency is the fitted concentration of half-maximal effect.
SMILES,p53 reactivation,Rab9 prom act,FLuc modulator,NPC1 promoter act,SMN2 splice enh,ELG1 genotox
Cc1ccc(N2Cc3ccccc3C2=O)cc1,·,0.5µM*,1.9µM*,0.45µM*,·,1.6µM*
CCN(C(=O)c1cc(S(=O)(=O)N2CCc3ccccc32)cn1C)c1cccc(C)c1,·,·,-3%,·,·,·
Cc1ccc(O)c(N=Cc2sc3ccccc3c2Cl)c1,?,21%,1.5µM*,16%,-7%,3%
CCOc1ccc2nc(N(Cc3cccnc3)C(C)=O)sc2c1,·,·,-12%,·,·,·
Clc1ccc(/C=C/c2ncc3ccccn23)cc1,7%,1µM*,6.7µM*,1.6µM*,·,?
COc1ccc(C(=O)Nc2ccc3c4c(cccc24)CC3)cc1,2%,?,15µM*,?,0%,12%
Cc1ccc(-n2c(C)cc(/C=N/NC(N)=S)c2C)cc1,17%,1%,?,0%,-8%,0%
O=S(=O)(c1ccccc1)N1CCC2(CCCN(c3ccncc3)C2)CC1,·,·,·,·,-36%,·
CCC(=O)Nc1ccc(NC(=O)c2cc3ccccc3o2)cc1,9%,?,?,?,?,9%
Cc1nc(-c2ccc(NC(=O)C3CC3)cc2)cs1,28%,2.8µM*,11µM*,2.5µM*,·,21µM*
Cc1ccc(-c2cn3nc(-c4ccccc4)c(-c4ccccc4)nc3n2)cc1,6%,2%,-13%,4%,·,0%
CCOC(=O)Cc1ccc(NC(=O)N2CCC(CN3CCC(C)CC3)CC2)cc1,·,·,-6%,·,·,·
Cc1ccc(-n2nc(C)c3c(C(=O)NCCc4ccccc4)cc(C)nc32)cc1,·,·,48%,·,·,·
CCOc1cccc(/C=N/NC(=O)c2ccc3c(c2)OCCO3)c1O,?,-41%,2.4µM*,-30%,·,?
O=C(Nc1cnc(N2CCN(c3ccccc3)CC2)c(C(=O)O)c1)c1cccs1,·,·,-2%,·,·,·
C=CCC(C)(Nc1ccccc1)C(=O)OCC (stereo unspecified),·,·,·,·,8%,·
CS(=O)(=O)N1CCN(c2nc3ccc(Cl)cc3s2)CC1,8%,?,?,?,·,7%
CC(/C=N/NC(=O)CSc1nnc(SCc2ccccc2)s1)=C\c1ccco1,2%,3%,21µM*,-1%,17%,2%
CCOc1ccc(NS(=O)(=O)c2ccc3[nH]cc(C(=O)N4CCCCCC4)c(=O)c3c2)cc1,·,·,?,·,-9%,·
COc1cc(NC(=O)NCCn2nnc3cc(S(=O)(=O)N(C)C)ccc32)cc(OC)c1,·,·,-1%,·,·,·
OC(Cc1nc2ccccc2[nH]1)c1ccccc1Cl (stereo unspecified),13%,22%,24µM*,24%,-1%,9%
O=C(/C=C/c1ccco1)Nc1ccccc1N1CCCCC1,0%,-1%,1%,-2%,-7%,-11%
CCCCOc1ncnc2c1[nH]c1ccc(F)cc12,29%,-25%,2.7µM*,-14%,-56%,-1%
NC(=O)CSc1nc(N)c2c3c(sc2n1)CCCCC3,8%,20%,8.5µM*,20%,5%,?
CC(C)[C@@H](CO)NC(=O)c1ccc2c3n(nc2c1)-c1ccc(Cl)cc1CO3,17%,1.1µM*,8.5µM*,1.4µM*,·,?
SMILES,p53 reactivation,Rab9 prom act,FLuc modulator,NPC1 promoter act,SMN2 splice enh,ELG1 genotox
COc1ccc(CC(=O)Nc2cc3oc4ccccc4c3cc2OC)cc1,?,?,15µM*,?,14µM*,15%
CC(C)=N[C@H](C(=O)O)C(C)(C)S,·,·,·,·,-15%[9.22 µM],·
Cc1c(/C(O)=C2/C(=O)C(=O)N(CCN3CCOCC3)C2c2cccs2)cnn1-c1ccccc1 (stereo unspecified),?,1.3µM*,9.5µM*,4.5µM*,?,1.8µM*
CCOC(=O)Cc1csc(NC(=O)c2cc3ccccc3o2)n1,-2%,?,11µM*,?,1%,7%
COc1ccc(-c2noc(-c3ccccc3C(=O)NCC3CCCO3)n2)cc1 (stereo unspecified),1%,-1%,9.5µM*,1%,·,-9%
CSc1ncc(C(=O)NCc2ccc(C)cc2)c(-c2ccccc2)n1,·,·,2%,·,·,·
COc1cccc(NC(=O)Cn2c(=O)n(CCc3ccccc3)c(=O)c3c4c(sc32)CN(C(C)=O)CC4)c1,·,·,-6%,·,16%,·
Cc1nc2cc(NC(=O)CCS(=O)(=O)c3ccccc3)ccc2s1,32µM*,1.4µM*,9.5µM*,2µM*,10µM*,?
CCN(c1cccc(C)c1)S(=O)(=O)c1nnc(NC(=O)c2ccccc2Cl)s1,·,·,13µM*,·,·,·
Cc1ccc(Oc2ccc(Cl)cc2NC(=O)c2cnccn2)cc1,0%,0%,0%,-5%,11%,0%
CCOc1ccc(/C=C/C(=O)Oc2ccccc2)cc1,?,12%,1.5µM*,-4%,·,5%
COc1ccc(/C=C/C(=O)c2c(C)nc3ccccn23)cc1,?,3.5µM*,7.6µM*,?,5%,11%
CC(=O)NCCN=Cc1sc2ccccc2c1O,7%,-1%,?,3%,-3%,3%
Cc1ccc2c(CC(=O)N3CCc4ccccc43)coc2c1,24%,4µM*,4.3µM*,3.5µM*,14µM*,?
O=C(Nc1ccccc1)c1ccc2c(c1)CCN2S(=O)(=O)c1ccccc1,-7%,-2%,-3%,10%,·,-6%
CCc1ccc2c(c1)C1(NN=C(c3ccc(C)cc3)S1)C(=O)N2 (stereo unspecified),?,-2%,27µM*,-2%,-45%,?
Cc1cccc(C)c1OCC(=O)Nc1ccc2c(c1)OCCO2,9%,17%,?,13%,·,?
CCOc1ccc(NC(=O)CSC2=Nc3ccccc3C3=NC(CC(=O)NCc4cccs4)C(=O)N23)cc1 (stereo unspecified),·,·,-12%,·,·,·
Cc1ccc2nc(C3CCCCC3)[nH]c2c1,·,2.8µM*,9.5µM*,1.8µM*,·,?
Cc1nn(C(=O)CNC(=O)c2ccccc2)c(C)c1C,5%,-11%,-14%,-1%,-1%,7%
COC(=O)c1c(-c2ccccc2)csc1N1C(=O)Nc2ccccc2N1O,3%,2.8µM*,4.8µM*,?,?,?
O=C(NC(=S)Nc1ccccc1O)c1ccc(-c2ccc(Cl)cc2)o1,-2%,-8%,4%,-2%,-5%,4%
CCOc1ccc(N2C(=O)CC(SCCN)C2=O)cc1 (stereo unspecified),7%,2.2µM*,17µM*,1.4µM*,11µM*,?
